Assay results as given in the supplement of paper PMC10849652.
About 7,900 targets were measured; listed, in parts, are those with a hit and a random draw of the rest. About 0.6% of all pairs of compound and target were hits. Unmarked numbers belong to inactive results.

Key:
Assay in all cases: log2 fold change, soluble protein after heating vs DMSO (PISA); higher = thermal stabilisation; K562 cells, 10 uM, 30 min; active = over 0.2 and 3.5 SD of the protein, either way, in both replicates (recomputed)
bafetinib = compound: Cc1ccc(NC(=O)c2ccc(CN3CC[C@H](N(C)C)C3)c(C(F)(F)F)c2)cc1Nc1nccc(-c2cncnc2)n1 [bafetinib]
Outline: (§1)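 K562 cells at 2×10^6 cells/mL were given 10 μM compound for 30 min. Aliquots then went through 3 min of heating across 48°C-58°C, were pooled, and were extracted in PBS with 0.5% NP-40 at 4°C, and the supernatant after 21,000xg for 90 min was quantified by TMTpro 16plex LC-MS/MS with channel sums equalised. Thermal stability relative to control samples, from duplicates, is given as log2 fold change.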

[1] = compound: Cc1cccc(CC(=O)N2CCc3c2ccc(-c2cn(C)c4ncnc(N)c24)c3F)n1
Outline: as §1

nilotinib = compound: Cc1cn(-c2cc(NC(=O)c3ccc(C)c(Nc4nccc(-c5cccnc5)n4)c3)cc(C(F)(F)F)c2)cn1 [nilotinib]
Outline: as §1

[2] = compound: Cc1nc(Nc2n[nH]c3c2CN(C(=O)N[C@H](CN(C)C)c2ccccc2)C3(C)C)c2sccc2n1
Outline: as §1

dasatinib = compound: Cc1nc(Nc2ncc(C(=O)Nc3c(C)cccc3Cl)s2)cc(N2CCN(CCO)CC2)n1 [dasatinib]
Outline: as §1

[3] = compound: Cc1ncc(-c2ccnc(Nc3ccc(S(C)(=O)=O)cc3)n2)n1C(C)C
Outline: as §1

[4] = compound: Cn1cc(-c2ccc3c(c2)CCN3C(=O)Cc2cccc(C(F)(F)F)c2)c2c(N)ncnc21
Outline: as §1

[5] = compound: Cn1cc(-c2ccc3nnc(C(F)(F)c4ccc5ncccc5c4)n3n2)cn1
Outline: as §1

tipifarnib = compound: Cn1cncc1[C@@](N)(c1ccc(Cl)cc1)c1ccc2c(c1)c(-c1cccc(Cl)c1)cc(=O)n2C [tipifarnib]
Outline: as §1

mubritinib = compound: FC(F)(F)c1ccc(/C=C/c2nc(COc3ccc(CCCCn4ccnn4)cc3)co2)cc1 [mubritinib]
Outline: as §1

Chain of UniProt Q68DH5 (Q68DH5 whole entry, looked up): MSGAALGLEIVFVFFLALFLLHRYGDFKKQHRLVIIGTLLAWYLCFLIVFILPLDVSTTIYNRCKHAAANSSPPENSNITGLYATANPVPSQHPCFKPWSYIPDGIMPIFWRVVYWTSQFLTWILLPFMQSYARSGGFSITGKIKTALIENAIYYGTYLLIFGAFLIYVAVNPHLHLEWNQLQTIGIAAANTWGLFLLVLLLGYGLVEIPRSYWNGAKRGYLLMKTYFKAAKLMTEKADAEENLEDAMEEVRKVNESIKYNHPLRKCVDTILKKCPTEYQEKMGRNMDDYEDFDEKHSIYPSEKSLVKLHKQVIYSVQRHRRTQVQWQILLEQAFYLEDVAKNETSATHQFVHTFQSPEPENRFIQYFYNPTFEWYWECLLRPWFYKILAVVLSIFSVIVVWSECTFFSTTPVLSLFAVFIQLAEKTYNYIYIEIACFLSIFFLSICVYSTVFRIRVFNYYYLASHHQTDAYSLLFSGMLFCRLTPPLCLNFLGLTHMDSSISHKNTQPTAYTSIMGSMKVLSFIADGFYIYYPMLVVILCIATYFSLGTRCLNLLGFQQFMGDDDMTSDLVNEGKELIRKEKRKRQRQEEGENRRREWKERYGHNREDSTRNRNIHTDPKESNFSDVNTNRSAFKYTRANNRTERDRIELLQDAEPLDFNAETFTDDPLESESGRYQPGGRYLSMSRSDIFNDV
Chain of UniProt Q9BQK8 (Q9BQK8 whole entry, looked up): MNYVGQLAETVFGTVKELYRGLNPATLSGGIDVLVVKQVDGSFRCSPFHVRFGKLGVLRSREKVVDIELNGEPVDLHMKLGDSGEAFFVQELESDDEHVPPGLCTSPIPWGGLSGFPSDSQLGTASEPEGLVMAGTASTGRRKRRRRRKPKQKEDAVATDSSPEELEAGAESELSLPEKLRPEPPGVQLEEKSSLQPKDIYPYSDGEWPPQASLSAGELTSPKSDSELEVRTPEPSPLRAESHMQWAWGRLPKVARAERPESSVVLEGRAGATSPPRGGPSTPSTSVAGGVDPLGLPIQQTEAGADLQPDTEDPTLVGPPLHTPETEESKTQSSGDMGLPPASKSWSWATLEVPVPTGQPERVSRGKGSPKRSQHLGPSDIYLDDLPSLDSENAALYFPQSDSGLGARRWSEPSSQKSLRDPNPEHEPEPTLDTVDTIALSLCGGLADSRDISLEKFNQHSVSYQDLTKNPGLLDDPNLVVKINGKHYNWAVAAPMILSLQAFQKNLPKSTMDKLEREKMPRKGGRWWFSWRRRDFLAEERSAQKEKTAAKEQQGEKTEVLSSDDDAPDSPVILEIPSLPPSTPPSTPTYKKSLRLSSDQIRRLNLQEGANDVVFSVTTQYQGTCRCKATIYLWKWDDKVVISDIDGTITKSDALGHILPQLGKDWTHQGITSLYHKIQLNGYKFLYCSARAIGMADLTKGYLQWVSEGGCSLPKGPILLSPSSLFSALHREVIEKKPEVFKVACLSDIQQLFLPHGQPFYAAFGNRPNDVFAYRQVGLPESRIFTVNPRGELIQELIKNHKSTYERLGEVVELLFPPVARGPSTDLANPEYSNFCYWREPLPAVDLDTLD
Chain of UniProt Q96A72 (Q96A72 whole entry, looked up): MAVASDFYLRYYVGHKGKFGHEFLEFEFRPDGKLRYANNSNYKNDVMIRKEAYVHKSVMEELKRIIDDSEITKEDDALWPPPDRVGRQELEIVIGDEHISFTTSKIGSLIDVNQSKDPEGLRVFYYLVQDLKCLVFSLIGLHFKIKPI
Chain of UniProt Q07666 (Q07666 whole entry, looked up): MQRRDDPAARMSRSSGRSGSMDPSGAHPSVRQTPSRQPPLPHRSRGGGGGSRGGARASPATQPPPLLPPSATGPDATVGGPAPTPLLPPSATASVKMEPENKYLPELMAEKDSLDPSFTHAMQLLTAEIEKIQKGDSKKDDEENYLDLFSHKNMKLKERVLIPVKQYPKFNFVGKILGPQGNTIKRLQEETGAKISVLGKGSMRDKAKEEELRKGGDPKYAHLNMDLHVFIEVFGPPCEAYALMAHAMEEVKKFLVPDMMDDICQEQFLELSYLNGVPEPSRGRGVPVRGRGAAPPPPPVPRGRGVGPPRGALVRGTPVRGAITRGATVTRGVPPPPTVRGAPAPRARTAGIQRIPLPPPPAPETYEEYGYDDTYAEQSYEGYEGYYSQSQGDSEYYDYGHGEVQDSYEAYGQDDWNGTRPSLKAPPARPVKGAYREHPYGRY
Chain of UniProt P23276 (P23276 whole entry, looked up): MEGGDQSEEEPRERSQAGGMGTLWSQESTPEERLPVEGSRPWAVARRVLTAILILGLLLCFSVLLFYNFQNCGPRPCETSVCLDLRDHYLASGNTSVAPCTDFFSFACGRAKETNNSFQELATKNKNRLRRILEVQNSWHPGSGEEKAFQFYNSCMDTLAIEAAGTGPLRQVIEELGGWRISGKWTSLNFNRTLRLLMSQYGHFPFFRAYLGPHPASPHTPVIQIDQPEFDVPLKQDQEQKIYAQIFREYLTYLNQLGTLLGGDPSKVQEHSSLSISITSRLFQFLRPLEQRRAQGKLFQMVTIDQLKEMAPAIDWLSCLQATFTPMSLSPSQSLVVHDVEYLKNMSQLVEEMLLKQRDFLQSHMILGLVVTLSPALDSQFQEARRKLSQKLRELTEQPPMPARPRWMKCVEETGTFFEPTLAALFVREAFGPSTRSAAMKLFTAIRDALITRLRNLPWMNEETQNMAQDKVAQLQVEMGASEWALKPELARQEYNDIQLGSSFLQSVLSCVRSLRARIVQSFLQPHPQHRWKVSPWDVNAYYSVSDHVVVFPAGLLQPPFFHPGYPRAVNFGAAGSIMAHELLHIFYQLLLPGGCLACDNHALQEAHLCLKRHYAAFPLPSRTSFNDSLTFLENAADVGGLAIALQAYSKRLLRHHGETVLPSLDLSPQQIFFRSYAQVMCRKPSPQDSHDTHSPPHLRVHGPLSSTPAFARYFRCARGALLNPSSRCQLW
Chain of UniProt O94889 (O94889 whole entry, looked up): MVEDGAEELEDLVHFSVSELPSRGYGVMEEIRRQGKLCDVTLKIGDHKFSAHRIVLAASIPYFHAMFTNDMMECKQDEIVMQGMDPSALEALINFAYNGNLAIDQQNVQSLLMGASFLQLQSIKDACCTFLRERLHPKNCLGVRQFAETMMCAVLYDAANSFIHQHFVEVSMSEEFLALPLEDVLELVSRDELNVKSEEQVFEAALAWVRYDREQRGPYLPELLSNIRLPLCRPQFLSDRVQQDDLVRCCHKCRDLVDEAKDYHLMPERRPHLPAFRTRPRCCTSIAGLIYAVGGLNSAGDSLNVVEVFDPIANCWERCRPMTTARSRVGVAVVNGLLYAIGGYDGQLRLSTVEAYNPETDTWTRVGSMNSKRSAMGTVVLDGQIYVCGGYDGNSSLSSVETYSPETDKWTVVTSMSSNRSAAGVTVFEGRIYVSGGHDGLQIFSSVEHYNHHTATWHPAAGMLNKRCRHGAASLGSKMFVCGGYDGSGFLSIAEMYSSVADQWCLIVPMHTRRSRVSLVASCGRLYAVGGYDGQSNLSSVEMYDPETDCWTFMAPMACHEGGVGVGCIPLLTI
Chain of UniProt Q9NVH2 (Q9NVH2 whole entry, looked up): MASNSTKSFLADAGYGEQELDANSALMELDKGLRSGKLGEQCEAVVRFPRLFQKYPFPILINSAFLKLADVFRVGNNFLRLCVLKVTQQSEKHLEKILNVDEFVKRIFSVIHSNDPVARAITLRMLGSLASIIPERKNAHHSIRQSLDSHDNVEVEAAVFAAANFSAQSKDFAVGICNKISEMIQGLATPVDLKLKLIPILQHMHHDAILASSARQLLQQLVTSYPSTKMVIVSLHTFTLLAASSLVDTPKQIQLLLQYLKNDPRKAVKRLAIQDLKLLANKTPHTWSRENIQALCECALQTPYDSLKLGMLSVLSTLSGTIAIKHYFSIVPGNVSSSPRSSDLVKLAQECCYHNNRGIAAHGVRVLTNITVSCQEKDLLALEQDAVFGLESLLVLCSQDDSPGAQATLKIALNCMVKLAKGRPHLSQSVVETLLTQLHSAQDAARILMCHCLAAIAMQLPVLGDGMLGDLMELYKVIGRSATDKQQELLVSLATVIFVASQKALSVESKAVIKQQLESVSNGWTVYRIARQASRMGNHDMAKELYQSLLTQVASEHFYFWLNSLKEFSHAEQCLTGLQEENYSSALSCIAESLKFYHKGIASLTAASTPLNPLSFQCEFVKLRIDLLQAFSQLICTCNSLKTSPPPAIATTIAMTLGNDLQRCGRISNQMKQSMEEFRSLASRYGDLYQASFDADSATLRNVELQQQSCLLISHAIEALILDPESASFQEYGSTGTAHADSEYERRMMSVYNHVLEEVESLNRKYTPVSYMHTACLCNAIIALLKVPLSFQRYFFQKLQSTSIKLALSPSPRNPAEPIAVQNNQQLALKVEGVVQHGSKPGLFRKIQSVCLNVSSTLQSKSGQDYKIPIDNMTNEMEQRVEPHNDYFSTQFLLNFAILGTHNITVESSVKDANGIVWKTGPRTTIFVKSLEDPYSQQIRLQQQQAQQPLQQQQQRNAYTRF
Chain of UniProt Q6P1A2 (Q6P1A2 whole entry, looked up): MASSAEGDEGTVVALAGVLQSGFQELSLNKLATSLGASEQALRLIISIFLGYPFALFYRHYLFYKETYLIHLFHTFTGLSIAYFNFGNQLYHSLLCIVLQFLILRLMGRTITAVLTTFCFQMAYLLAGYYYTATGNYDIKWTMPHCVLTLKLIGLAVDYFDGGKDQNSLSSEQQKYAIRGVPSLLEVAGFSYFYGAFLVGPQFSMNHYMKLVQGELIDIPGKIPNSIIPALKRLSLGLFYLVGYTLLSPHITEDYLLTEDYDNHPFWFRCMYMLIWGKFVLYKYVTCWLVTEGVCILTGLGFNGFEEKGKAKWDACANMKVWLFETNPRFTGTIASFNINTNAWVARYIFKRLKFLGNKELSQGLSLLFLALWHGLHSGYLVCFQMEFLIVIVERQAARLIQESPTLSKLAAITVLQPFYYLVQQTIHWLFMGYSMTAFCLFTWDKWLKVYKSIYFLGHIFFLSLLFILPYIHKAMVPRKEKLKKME

Row | Target | log2 fold change (bafetinib) | log2 fold change [1] | log2 fold change (nilotinib) | log2 fold change [2] | log2 fold change (dasatinib) | log2 fold change [3] | log2 fold change [4] | log2 fold change [5] | log2 fold change (tipifarnib) | log2 fold change (mubritinib)
1 | KCT2 (UniProt Q8NC54) | -0.114 | 0.045 | -0.01 | -0.023 | 0.045 | 0.021 | 0.01 | 0.073 | 0.125 | 0.052
2 | KIF3A (UniProt Q9Y496) | 0.022 | -0.047 | -0.128 | 0.054 | -0.068 | 0.093 | 0.025 | -0.043 | -0.031 | 0.018
3 | ITIH4 (UniProt Q14624) | -0.319 | 0.117 | -0.259 | 0.194 | 0.039 | 0.225 | 0.148 | 0.114 | -0.038 | -0.134
4 | KDM1A isoform 2 (UniProt O60341) | 0.007 | 0.014 | -0.078 | -0.059 | -0.07 | -0.001 | -0.002 | -0.011 | -0.108 | 0.095
5 | MFN1 (UniProt Q8IWA4) | -0.114 | -0.034 | -0.005 | -0.05 | -0.054 | 0.02 | 0.032 | -0.019 | 0.123 | -0.01
6 | KEL (UniProt P23276) | -0.027 | -0.002 | 0.017 | -0.032 | -0.019 | 0.004 | 0.083 | 0.003 | 0.031 | -0.591 (active)
7 | LPCAT3 (UniProt Q6P1A2) | 0.108 | 0.063 | 0.044 | 0 | 0.051 | 0.363 (active) | 0.153 | -0.015 | -0.216 | 0.034
8 | LPIN3 isoform 2 (UniProt Q9BQK8) | 0.006 | 0.024 | -0.005 | -0.051 | -0.128 | 0.038 | 0.06 | 0.002 | 0.008 | 0.089
9 | INTS7 (UniProt Q9NVH2) | 0.02 | 0.033 | -0.054 | -0.025 | -0.109 | 0.114 | -0.021 | 0.017 | -0.132 | -0.123
10 | MAGOHB (UniProt Q96A72) | -0.015 | -0.007 | -0.019 | -0.042 | 0.007 | 0.138 | -0.017 | 0.024 | 0 | 0.04
11 | MARCKSL1 (UniProt P49006) | 0.04 | -0.087 | 0.003 | 0.014 | 0.062 | 0.009 | -0.008 | -0.004 | 0.034 | 0.005
12 | LMNB2 (UniProt Q03252) | -0.067 | -0.078 | 0.022 | -0.077 | 0.101 | -0.158 | 0.015 | -0.007 | 0.166 | -0.043
13 | MAPK8 isoform 3 (UniProt P45983) | -0.011 | -0.048 | 0.022 | 0.415 (active) | -0.318 | 0.495 (active) | 0.047 | -0.058 | 0.001 | -0.179
14 | IK (UniProt Q13123) | 0.013 | -0.01 | -0.062 | -0.067 | -0.025 | 0.037 | -0.007 | -0.109 | 0.003 | -0.067
15 | MED1 (UniProt Q15648) | 0.016 | -0.018 | 0.057 | 0 | 0.037 | -0.217 (active) | -0.064 | -0.089 | 0.069 | 0.004
16 | MAPK14 isoform 2 (UniProt Q16539) | 1.73 (active) | -0.038 | 1.67 (active) | 0.176 | 1.37 (active) | 0.037 | -0.071 | -0.02 | -0.049 | 0
17 | LSR (UniProt Q86X29) | 0.068 | -0.057 | 0.024 | -0.254 (active) | 0.003 | 0.009 | 0.072 | 0.018 | 0.011 | 0.01

Row | Target | log2 fold change (bafetinib) | log2 fold change [1] | log2 fold change (nilotinib) | log2 fold change [2] | log2 fold change (dasatinib) | log2 fold change [3] | log2 fold change [4] | log2 fold change [5] | log2 fold change (tipifarnib) | log2 fold change (mubritinib)
18 | MAGI1 (UniProt Q96QZ7) | -0.055 | -0.023 | 0.015 | -0.477 (active) | 0.039 | -0.044 | 0.052 | -0.079 | 0.079 | -0.021
19 | MAPRE3 (UniProt Q9UPY8) | -0.037 | 0.038 | -0.012 | -0.038 | -0.042 | 0.021 | -0.041 | 0.061 | -0.037 | 0.027
20 | MARCKS (UniProt P29966) | -0.102 | -0.133 | 0.053 | -0.003 | 0.022 | -0.007 | 0.033 | 0.034 | -0.002 | -0.017
21 | LMBRD2 (UniProt Q68DH5) | -0.142 | -0.006 | -0.048 | 0.041 | 0.019 | -0.028 | -0.03 | 0.043 | 0.189 | -0.007
22 | LPIN1 isoform 7 (UniProt Q14693) | -0.076 | 0.051 | -0.038 | 0.046 | -0.016 | -0.079 | -0.025 | -0.058 | -0.019 | 0.095
23 | KLHL18 (UniProt O94889) | 0.027 | -0.252 | 0.005 | -0.021 | -0.187 | 0.025 | 0.061 | -0.027 | 0.044 | -0.017
24 | KHDRBS1 (UniProt Q07666) | 0.041 | 0.007 | 0.035 | 0.02 | 0.012 | 0.07 | 0.025 | -0.024 | 0.017 | 0.021
25 | MCL1 (UniProt Q07820) | -0.181 | -0.017 | 0.015 | -0.053 | 0.068 | -0.079 | -0.021 | -0.158 | 0.109 | 0.001
26 | INPP1 (UniProt P49441) | 0.003 | 0.094 | -0.001 | 0.067 | 0.027 | 0.053 | 0.037 | 0.027 | -0.135 | 0.15
27 | LSS (UniProt P48449) | 0.393 | 0 | -0.046 | 0.047 | 0 | 0.013 | 0.145 | 0 | -0.039 | 0.193
28 | KIAA1324L (UniProt A8MWY0) | -0.099 | 0.022 | 0.042 | -0.031 | 0.025 | -0.003 | 0.022 | 0.029 | 0.047 | 0.091
29 | LBR (UniProt Q14739) | 0.113 | 0.101 | -0.201 | -0.007 | -0.017 | -0.018 | 0.041 | 0.012 | -0.141 | 0.026
30 | MAST4 (UniProt O15021) | -0.029 | 0.034 | -0.073 | -0.757 (active) | -0.112 | -0.004 | 0.131 | 0.09 | -0.087 | -0.003
31 | LARP4B (UniProt Q92615) | 0.022 | -0.025 | -0.055 | -0.192 | -0.072 | -0.092 | -0.052 | -0.031 | -0.008 | -0.038
32 | IGF2R (UniProt P11717) | -0.338 (active) | 0.021 | -0.02 | -0.087 | -0.023 | 0.021 | 0 | 0.023 | 0.045 | 0.003
33 | ME2 (UniProt P23368) | -0.012 | -0.087 | 0.138 | 0.029 | -0.052 | -0.015 | -0.076 | 0.001 | 0.107 | -0.074
